# Reference: PubChem BioAssay (Tox21)
# Several values for one entry are separate records, joined by “and”; a condition that tells them apart may be missing. Identical values can stand only once. Inconclusive results are not listed. Where a call stands in place of a potency, no number is given. Where a structure was tested more than once in an assay, its records may differ in their call. Activity calls are given as the source filed them. Unless noted, calls come from the whole dose curve; as a rule, active = well fitted curve in the direction sought with a large enough effect in the repeat runs; inconclusive = weak or mixed curves; inactive = no such curve, though single readings can be large; an effect the other way counts as inactive or inconclusive.
# How the values were obtained:
# [1] = qHTS assay to identify small molecule agonists of H2AX - cell viability counter screen (AID 1224847; calls by dose curve; note: nearly all actives have a fitted effect of over 30% in size; note: potency is the fitted concentration of half-maximal effect; for activity change, negative = cytotoxicity: top concentration of the series differs between compounds)
# Method in brief: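 CHO-K1 wt, 1000 cells/well, o/n 37C; cpds 15 conc, 3 h 37C, 0.76% DMSO; CellTiter-Glo, 30 min RT, luminescence.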
# [2] = qHTS RealTime-Glo MT Cell Viability Assay in HepG2 cells - 24 hour (AID 1224867); note: nearly all actives have a fitted effect of over 50% in size; note: potency is the fitted concentration of half-maximal effect
# Method in brief: (§1)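 qHTS, HepG2, 600 cells/well, RealTime-Glo (NanoLuc + prosubstrate) added with cells; 5 h preincubation; DMSO compound addition; 37 C; luminescence at 0/8/16/24/32/40 h.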
# [3] = qHTS RealTime-Glo MT Cell Viability Assay in HEK293 cells - 32 hour (AID 1224868); note: nearly all actives have a fitted effect of over 50% in size; note: potency is the fitted concentration of half-maximal effect; for activity change, negative = cytotoxic: top concentration of the series differs between compounds
# Method in brief: (§2)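 Assay medium contained NanoLuc luciferase plus cell-permeant prosubstrate, added with HEK293 cells at 600 cells/well. After 5 h at 37 C/5% CO2 compounds were added; plates stayed at 37 C for 40 h with serial luminescence reads.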
# [4] = A CellTox Green Cytotoxicity Assay to monitor cytotoxicity in HEK293 cells - 0 hour (AID 1224869); note: nearly all actives have a fitted effect of over 50% in size; note: potency is the fitted concentration of half-maximal effect
# Method in brief: (§3)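 Nonlytic real-time cytotoxicity: HEK293 + CellTox Green reagent plated, 5 h preincubation, pintool compound addition (23 nL in DMSO), 37 C for 40 h, fluorescence measured at successive time points.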
# [5] = qHTS RealTime-Glo MT Cell Viability Assay in HEK293 cells - 40 hour (AID 1224874); settings: RealTime-Glo luminescence; max response: stronger effect = lower value; note: nearly all actives have a fitted effect of over 50% in size; note: potency is the fitted concentration of half-maximal effect
# Method in brief: (§4)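 Cells were seeded together with NanoLuc luciferase and a prosubstrate that viable cells reduce to a luciferase substrate. After a 5 h incubation at 37 C/5% CO2, compounds were added and luminescence was measured repeatedly during 40 h of treatment.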
# [6] = A CellTox Green Cytotoxicity Assay to monitor cytotoxicity in HepG2 cells - 16 hour (AID 1224876); note: nearly all actives have a fitted effect of over 45% in size; note: potency is the fitted concentration of half-maximal effect
# Method in brief: (§5)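 Read-out is fluorescence of a cyanine dye excluded from live cells that stains DNA of dead HepG2 cells, with signal proportional to cytotoxicity. Plates were read at 0, 8, 16, 24, 32 and 40 h after compound addition.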
# [7] = qHTS RealTime-Glo MT Cell Viability Assay in HepG2 cells - 32 hour (AID 1224877); note: nearly all actives have a fitted effect of over 55% in size; note: potency is the fitted concentration of half-maximal effect
# Method in brief: as §1
# [8] = A CellTox Green Cytotoxicity Assay to monitor cytotoxicity in HepG2 cells - 24 hour (AID 1224878); note: nearly all actives have a fitted effect of over 45% in size; note: potency is the fitted concentration of half-maximal effect
# Method in brief: as §5
# [9] = A CellTox Green Cytotoxicity Assay to monitor cytotoxicity in HepG2 cells - 40 hour (AID 1224879); note: nearly all actives have a fitted effect of over 40% in size; note: potency is the fitted concentration of half-maximal effect
# Method in brief: as §5
# [10] = qHTS RealTime-Glo MT Cell Viability Assay in HepG2 cells - 40 hour (AID 1224870); note: nearly all actives have a fitted effect of over 50% in size
# Method in brief: (§6)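 HepG2 cells (600/well) mixed with RealTime-Glo MT reagent, settled 5 h at 37 C/5% CO2 before compound addition. Nonlytic NanoLuc luminescence from viable-cell prosubstrate reduction read repeatedly during 40 h treatment at 37 C.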
# [11] = A CellTox Green Cytotoxicity Assay to monitor cytotoxicity in HEK293 cells - 40 hour (AID 1224871); note: nearly all actives have a fitted effect of over 45% in size; note: potency is the fitted concentration of half-maximal effect
# Method in brief: as §3
# [12] = qHTS RealTime-Glo MT Cell Viability Assay in HEK293 cells - 16 hour (AID 1224872); note: nearly all actives have a fitted effect of over 50% in size; note: potency is the fitted concentration of half-maximal effect; for activity change, negative = cytotoxicity: top concentration of the series differs between compounds
# Method in brief: as §2
# [13] = qHTS RealTime-Glo MT Cell Viability Assay in HepG2 cells - 8 hour (AID 1224873); note: nearly all actives have a fitted effect of over 55% in size; note: potency is the fitted concentration of half-maximal effect
# Method in brief: as §6
# [14] = qHTS RealTime-Glo MT Cell Viability Assay in HEK293 cells - 0 hour (AID 1224880); note: nearly all actives have a fitted effect of over 45% in size; note: potency is the fitted concentration of half-maximal effect; for activity change, negative = cytotoxicity: top concentration of the series differs between compounds
# Method in brief: as §4
# [15] = qHTS assay to identify small molecule agonists of H2AX (AID 1224845; active = well fitted activation curve with a large enough effect in the signal ratio in the repeat runs, not every such curve was filed as active; the % refers to the signal ratio; note: potency is the fitted concentration of half-maximal effect)
# Method in brief: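 Wild-type CHO-K1 cells, plated overnight, exposed 3hr at 37C to 15 concentrations (0.76% DMSO final). Lysed, then HTRF anti-pH2AX (S139) cryptate and anti-H2AX-d2 antibodies, 24 hr room temperature; 665/620 nm emission read.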
# [16] = A CellTox Green Cytotoxicity Assay to monitor cytotoxicity in HEK293 cells - 24 hour (AID 1224875); note: nearly all actives have a fitted effect of over 45% in size
# Method in brief: as §3
# [17] = qHTS assay to identify small molecule antagonists of the estrogen related receptor (ERR) signaling pathway from Tox21 library (AID 1224848)
# Method in brief: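 ERR reporter cell line (from NTP) seeded 2,000 cells/well, rested 6 h at 37 C/5% CO2, then pin-dosed with compounds in DMSO. After 18 h at 37 C, ONE-Glo added; luminescence read after 30 min at room temperature.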
# [18] = qHTS assay to identify small molecule agonists of the estrogen related receptor (ERR) signaling pathway from Tox21 library (AID 1224849; calls by dose curve; note: nearly all actives have a fitted effect of over 15% in size); settings: ERR reporter cell line, ONE-Glo luciferase, 18 h; at 92.4 µM (top of the series)
# Method in brief: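 ERR cells, 6 h pre-incubation 37 C/5% CO2; cpd in DMSO pinned; 18 h 37 C; ONE-Glo added, 30 min RT; luminescence read. Agonist mode, qHTS.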
smiles,measurement,setting,value
COc1ccc(OC(F)(F)F)cc1CN[C@H]1CCCN[C@H]1c1ccccc1,Potency,[1],113 µM (active)
same,Potency,[2],54.9 µM (active)
same,Potency,[3],43.6 µM (active)
same,Potency,[4],inactive
same,Potency,[5],43.6 µM (active)
same,Potency,[6],54.9 µM (active)
same,Potency,[7],54.9 µM (active)
same,Potency,[8],49 µM (active)
same,Potency,[9],49 µM (active)
O=C1OC2(c3ccccc31)c1cc(Br)c(O)c(Br)c1Oc1c2cc(Br)c(O)c1Br,Potency,[1],inactive
same,Potency,[2],inactive
same,Potency,[3],inactive
same,Potency,[4],11.1 µM (active) and 17.9 µM (active) and 23.9 µM (active)
same,Potency,[10],inactive
same,Potency,[11],3.95 µM (active) and 11.3 µM (active) and 7.56 µM (active)
same,Potency,[12],inactive
same,Potency,[13],inactive
same,max response,[5],-26.3% (inactive) and -6.61% (inactive)
same,Potency,[6],4.97 µM (active) and 14.2 µM (active) and 23.9 µM (active)
same,Potency,[7],inactive
same,Potency,[8],4.97 µM (active) and 12.7 µM (active) and 23.9 µM (active)
same,Potency,[9],5.58 µM (active) and 14.2 µM (active) and 23.9 µM (active)
same,Potency,[14],9.92 µM (active) and 17.9 µM (active) and 23.9 µM (active)
CCc1nc(N)nc(N)c1-c1ccc(Cl)cc1,Potency,[15],22.9 µM (active)
same,Potency,[1],inactive and 8.98 µM (active) and 12.4 µM (active)
same,Potency,[2],inactive
same,Potency,[4],inactive
same,Potency,[10],inactive
same,Potency,[11],inactive
same,Potency,[13],inactive
same,Potency,[5],3.52 µM (active) and 12.3 µM (active) and 5.35 µM (active)
same,Potency,[16],inactive
same,Potency,[6],inactive
same,Potency,[7],inactive
same,Potency,[8],inactive
same,Potency,[9],inactive
same,Potency,[14],inactive
Nc1c(N=Nc2ccc(-c3ccc(N=Nc4cc(S(=O)(=O)O)c5ccccc5c4N)cc3)cc2)cc(S(=O)(=O)O)c2ccccc12,Potency,[17],24.3 µM (active)
same,"activity change, positive = activation",[18],-40.2% (inactive)
same,Potency,[4],inactive
same,Potency,[11],inactive
same,Potency,[12],38.9 µM (active)
same,Potency,[13],38.9 µM (active)
same,Potency,[16],inactive
same,Potency,[6],inactive
same,Potency,[7],48.9 µM (active)
same,Potency,[8],inactive
same,Potency,[9],inactive
Nc1ccc([N+](=O)[O-])cc1O,Potency,[1],inactive
same,Potency,[3],inactive
same,Potency,[4],inactive
same,Potency,[10],inactive
same,Potency,[11],inactive
same,Potency,[12],inactive
same,Potency,[13],inactive
same,Potency,[16],inactive
same,Potency,[7],inactive
same,Potency,[9],inactive
same,Potency,[14],inactive
Nc1ccc2c(c1)CN1C(=O)c3ccccc3C1=N2,Potency,[1],17 µM (active)
same,"activity change, negative = cytotoxicity",[2],-3.47% [at 15.8 µM] (inactive)
same,Potency,[4],11.7 µM (active)
same,"activity change, negative = cytotoxic",[10],1.05% [at 15.8 µM] (inactive)
same,Potency,[11],10.4 µM (active)
same,"viability change, negative = cytotoxic",[13],-9.67% [at 15.8 µM] (inactive)
same,Potency,[5],3.69 µM (active)
same,"activity change, negative = cytotoxic",[7],-0.629% [at 15.8 µM] (inactive)
same,Potency,[9],10.4 µM (active)
same,"activity change, negative = cytotoxicity",[14],5.64% [at 15.8 µM] (inactive)
